Screening results as filed in PubChem BioAssay.
DT40 TDP1 CPT: growth inhibition of DT40 Tdp1-/-;hTDP1 cells with camptothecin (screen for TDP1 inhibitors) | chicken DT40 Tdp1-/-;hTDP1 cells + 20 nM CPT, ATP luminescence, 48 h | Potency, µM (series often up to 46.2 µM), for inactives: at the top dose activity change, negative = growth inhibition, actives largely listed as inhibitors | actives 12% (n = 420,000); also: nearly all actives have a fitted effect of over 55% in size
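Chicken DT40 Tdp1-/- cells complemented with human TDP1, 400 cells/well, exposed to compounds plus 20 nM camptothecin for at least 48 h at 37 C; viability read as ATP content by CellTiter-Glo luminescence.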
TDP1 block: inhibitors of human tyrosyl-DNA phosphodiesterase TDP1 | Q9NUW8 | recombinant TDP1, AlphaScreen DNA substrate cleavage | Potency, µM (doses to about 130 µM), inactives show top-dose activity change, negative = inhibition, most hits filed as inhibitors | actives 0.28% (n = 350,000) | AID 485290; also: nearly all actives have a fitted effect of over 40% in size
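AlphaScreen read-out: signal falls as enzyme removes the 3' tyrosine-FITC from a 5'-biotinylated DNA oligo (15 nM, 5 min, RT). Enzyme was E. coli-made recombinant Tdp1 at 1 nM, exposed to compound for 15 min beforehand; beads 10 ug/ml, 10 min.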
RORg inh: ROR gamma (mouse) transcription inhibition | actives 5.4% (n = 310,000) | Drosophila S2 Gal4-RORgamma UAS-luciferase reporter, 20 h | P51450 | AID 2551 | Potency, µM (highest dose often 53.6 µM), for the others: at the highest dose activity change, negative = inhibition, actives largely listed as inhibitors; also: nearly all actives have a fitted effect of over 60% in size
Target sequence (P51450 whole entry, looked up, the tested form may be a part): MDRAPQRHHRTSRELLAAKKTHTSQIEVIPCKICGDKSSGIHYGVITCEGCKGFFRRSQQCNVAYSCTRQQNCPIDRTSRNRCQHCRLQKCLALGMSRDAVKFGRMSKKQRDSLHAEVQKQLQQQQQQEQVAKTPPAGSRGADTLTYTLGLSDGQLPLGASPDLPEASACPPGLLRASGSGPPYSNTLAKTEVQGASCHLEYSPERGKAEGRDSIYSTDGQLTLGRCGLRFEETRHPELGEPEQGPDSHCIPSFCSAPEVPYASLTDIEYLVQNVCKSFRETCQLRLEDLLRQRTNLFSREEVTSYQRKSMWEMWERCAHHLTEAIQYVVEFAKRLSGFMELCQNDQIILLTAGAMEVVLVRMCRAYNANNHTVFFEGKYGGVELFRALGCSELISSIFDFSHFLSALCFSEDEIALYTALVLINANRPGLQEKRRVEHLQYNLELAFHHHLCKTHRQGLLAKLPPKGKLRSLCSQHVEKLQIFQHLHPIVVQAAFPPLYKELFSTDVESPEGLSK
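Luminescence from a UAS-regulated Photinus luciferase reporter in stably transfected Drosophila Schneider cells is measured; decreased signal marks ROR gamma inhibition. Fusion expression is induced by 700 uM copper sulfate for 20 hr.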
DT40 TDP1 no CPT: qHTS for Inhibitors of human tyrosyl-DNA phosphodiesterase 1 (TDP1): qHTS in cells in absence of CPT; DT40 Tdp1-/- hTDP1 cells, no CPT, ATP luminescence, 48 h; Potency, µM (top dose mostly 46.2 µM), without a hit: at the highest dose activity change, negative = growth inhibition, actives largely listed as inhibitors; actives 15% (n = 420,000); also: nearly all actives have a fitted effect of over 55% in size
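A cellular qHTS used chicken DT40 cells lacking endogenous Tdp1 but carrying stably transfected human TDP1. Compounds were applied without camptothecin, and cell growth kinetics were judged by ATP-dependent luminescence after ≥48 hr.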
Gal4-VP16 FLuc: inhibits Gal4-VP16 luciferase reporter, ROR gamma counter-screen; Drosophila S2 Gal4-VP16 UAS-luciferase, luminescence, 20 h; Potency, µM (top dose mostly 53.6 µM), inactives show at the highest dose activity, negative = inhibition, most hits filed as inhibitors; actives 3.5% (n = 310,000); AID 2546;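 also: Gal4-VP16 expression switched on by copper sulfate through the metallothionein promoter; nearly all actives have a fitted effect of over 50% in size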
* = called active by the depositor; ? = inconclusive; . = no result shown; [ ] = remark or other dose. This is a sample that favours compounds with a hit; in the whole collection about 19% have one here. Calls follow the shape of the dose curve; as a rule, active = well fitted curve in the direction sought with a large enough effect; inconclusive = small, poorly fitted or top-dose-only effect, or another doubt; inactive = no such curve, though single readings can be large; an effect the other way counts as inactive or inconclusive. % is scaled to controls: 0 for no effect and ±100 for the full control effect; potency is read from the fitted curve at half-maximal effect.

SMILES	DT40 TDP1 CPT	TDP1 block	RORg inh	DT40 TDP1 no CPT	Gal4-VP16 FLuc
COc1ccc(C)cc1NC(=O)CN1CCN(S(=O)(=O)c2ccc3ccccc3c2)CC1	16.4µM*	-1.1%[56.1 µM]	.	16.4µM*	.
COc1ccc(-c2c(C#N)c(SCc3c(C)noc3C)nc3c2C(=O)CC(C)(C)C3)cc1	-11.8%	2.1%	42.8%	-24.2%	-12.6%
O=C(COc1ccccc1)Nc1cc(C(F)(F)F)ccc1N1CCCC1	?	-1.0%	39.0%	?	-10.4%
COc1ccc(NS(=O)(=O)c2cccc3nsnc23)cc1OC	?	1.0%	?	?	?
COc1ccc(S(=O)(=O)Nc2ccc(-n3cccc3)cc2)cc1	-2.5%	12.5%	11.2µM*	-19.4%	11.2µM*
CCc1cccc(NC(=O)Nc2cn(C)c(=O)c3ccccc23)c1	-21.1%	-3.7%	.	?	.
N#Cc1cccc(NC(=O)c2cc3c(s2)-c2ccc(Cl)cc2SC3)c1	25.9µM*	-5.1%	.	23.1µM*	.
COc1ccccc1C(=O)ON=C1c2ccccc2-c2ccccc21	-26.6%	-4.6%	36.7%[10 µM]	23.1µM*	?
O=C(Nc1nnc2n1CCS2)c1ccccc1C(F)(F)F	-7.3%	3.3%	.	-9.0%	.
CC(C)OCc1cc(CN2CCN(c3ccccc3)CC2)c(O)c2ncccc12	4.61µM*	12.7%	.	3.26µM*	.
CCCC(=O)Nc1nnc(SCc2cc(=O)c3ccc(C)cc3[nH]2)s1	1.46µM*	2.7%	.	0.731µM*	.
C=C1c2nc3ccccc3n2C=C(c2ccc(C)cc2)N1c1ccccc1	8.2µM*	.	.	13µM*	.
Cc1c(C(=O)OCc2nc3scc(-c4ccccc4)c3c(=O)[nH]2)cccc1[N+](=O)[O-]	10.8%	0.6%	?	-20.1%	-5.1%
COCCNC(=O)c1cc2c(-c3ccccc3F)nn(C)c2s1	-25.0%	3.7%	?	-23.0%	-6.1%
Cc1ccccc1OCC(=O)NNC(=O)CCc1ccccc1	9.1%	0.0%	-13.4%	-3.5%	-4.7%
Cc1ccc2nc(-c3ccc(F)cc3)c(Cc3cccc(Cl)c3)n2c1	20.6µM*	.	.	25.9µM*	.
Cc1onc(-c2c(F)cccc2Cl)c1C(=O)OCC(=O)NCc1ccccc1	?	-2.7%[56.1 µM]	.	?	.
O=S(=O)(c1ccc(NC(=S)N/N=C/c2ccc(Oc3ccccc3)cc2)cc1)N1CCOCC1	7.1%	8.2%	0.501µM*	-11.6%	-6.0%
CCOc1ccc(-c2c(C)nn3c(C)c(C(=O)Nc4cc(C)cc(C)c4)cnc23)cc1OCC	?	-0.6%	.	?	.
O=C(c1ccc(Cl)c(Cl)c1)N1CCC(=O)N(C(COCc2ccccc2)Cc2ccccc2)CC1 (configuration not stated)	16.4µM*	3.9%	34.9%	23.1µM*	21.1%
C[C@H](O)CN(C)C	2.8%	-1.2%	-3.4%	-18.8%	-6.2%
O=C(O)c1ccccc1/C=N/Nc1ccc(S(=O)(=O)N2CCOCC2)cc1[N+](=O)[O-]	-2.5%	3.6%	33.5%	15.8%	9.9%
Cc1cccc(C)c1NC(=O)CNC(=O)Cc1c[nH]c2ccccc12	-4.3%	.	.	-9.6%	.
COc1ccccc1NC(=O)CSC1=Nc2ccccc2C2=NC(Cc3ccccc3)C(=O)N12 (configuration not stated)	23.1µM*	3.8%	.	?	.
COc1ccc(/C=C/C(=O)NC(=S)NNC(=O)c2cccnc2)cc1	?	6.9%	-2.9%[10 µM]	?	-43.2%
COc1ccc(OC)c(NC(=O)c2cc3c(s2)-c2ccccc2SC3)c1	?	0.0%	.	?	.
Cc1ccc(NC(=O)CCNS(=O)(=O)c2cccc3nonc23)cc1Cl	?	0.0%	29.2%	?	-1.6%
O=C(NCc1ccccn1)C1CCN(C(=O)c2cc3sccc3n2Cc2ccc(F)cc2)CC1	?	4.6%	5.5%	23.1µM*	-10.4%
